Measured values: ChEMBL document CHEMBL4513216, “Probing the Open Global Health Chemical Diversity Library for Multistage-Active Starting Points for Next-Generation Antimalarials” (ACS Infect Dis, 2020)
In all, about 68,000 compounds went through this assay and about 2,700 (4%) showed an effect of 50% or more. The sample holds strong results, similar compounds and a random draw of the others, so the mix is not that of the screen.

The compounds below were run on Plasmodium berghei (assay: Screen against P. berghei liver stage (PbLuc), transformed with Luciferase, at 2uM). Details: tested at 2 uM.
Assay type: functional, HepG2
`CC(C)Nc1ncnc2c1CCN(C(=O)Cc1ccccn1)CC2` gave an INHIBITION of 14.23%. Work on `Cc1nc(CNCc2c(C(C)C)nn(C)c2N2CCOCC2)cs1` yielded an INHIBITION of 7.64%. Compound `CCn1cc(S(=O)(=O)NC(CO)Cc2ccccc2)cn1` (centres undefined) has an INHIBITION of 29.19%. With `Cc1n[nH]c(C)c1C1CCCN1C(=O)c1cc(Br)c[nH]1` (centres undefined) the INHIBITION was 56.21%. `COCC1(C(=O)N[C@H]2CN(c3noc(C)n3)C[C@@H]2C2CC2)CCC1` was tested, and the INHIBITION was 21.28%. For `CC(NC(=O)CCCc1nc(C(C)(C)C)no1)c1nnc2n1CCC2` (centres undefined), the INHIBITION was 19.04%. For `CCn1c(CC2CCN(S(=O)(=O)N3CCCCC3)CC2)nn(C)c1=O`, the INHIBITION was 50.41%. `CC(C)C(NC(=O)c1ccc(Cl)cc1Cl)C(=O)Nc1ccn(C)n1` (centres undefined) showed an INHIBITION of 42.76%. With `Cn1cc(CN2CCc3ncnc(N4CCOCC4)c3CC2)cn1` the INHIBITION was -15.83%. `CC(=O)Nc1nc(CN2CCOC(Cn3cncn3)C2)cs1` (centres undefined) was tested, and the INHIBITION was -0.13%. `CO[C@@H]1CCN(S(=O)(=O)c2cn(C)cn2)[C@H]1Cc1ccccc1` was tested, and the INHIBITION was 4.38%. `COc1ccccc1C1(CNc2ccnc(C(=O)N(C)C)c2)CC1` was tested, and the INHIBITION was 67.44%. In the case of `COc1ccc(-c2cnc(N(C)C)nc2C2CNCCO2)cc1` (centres undefined), the INHIBITION is reported as 38.42%. In the case of `COc1cnc(N2C[C@H](CO)C[C@H](CN3CCOCC3)C2)nc1`, the INHIBITION is reported as -3.87%. With `CC(C)n1cnc2c(N3CCCC3)nc(C3CCNCC3)cc21` the INHIBITION was 14.39%. Work on `O=C(N[C@@H]1CCN(c2nc3ccccc3o2)C[C@H]1O)c1cnccn1` yielded an INHIBITION of 26.3%. Work on `O=C1CSC(c2ccc(O)cc2)c2sccc2N1` (centres undefined) yielded an INHIBITION of 17.94%. Work on `Cc1cccc(OCCNC(=O)CN2CCc3cncnc3C2)c1` yielded an INHIBITION of 51.94%. `Cc1ccc(N2CC[C@@H]3O[C@@H](COCc4cccnc4)CC[C@@H]32)nn1` was tested, and the INHIBITION was -64.19%. `CCN(CC)CCN1CC[C@H]2OCC[C@@]2(C(=O)N2CCOCC2)C1` was tested, and the INHIBITION was 41.38%. `Cc1cc(=O)[nH]c(-n2nc(C)c(CCC(=O)Nc3nc(C)cs3)c2C)n1` showed an INHIBITION of -7.56%. Work on `Cc1cc(-c2cnn(CCNC(=O)C3CC3)c2C2CC2)on1` yielded an INHIBITION of -39.92%. Compound `COC(=O)CNC(=O)CSCc1nc(O)c2cc(C(C)C)sc2n1` has an INHIBITION of 5.36%. Work on `O=C(O)[C@]12CCCN(Cc3ccsc3)C[C@H]1CN(c1ccccn1)C2` yielded an INHIBITION of 27.73%. With `CN(Cc1cccnc1)CC1CCCN1c1cccnn1` (centres undefined) the INHIBITION was 33.31%. Work on `CCc1c(C)nc(SCc2ccccn2)[nH]c1=O` yielded an INHIBITION of 50.67%. Compound `Cc1n[nH]c(C2CN(CC(=O)NCCc3ccsc3)CCO2)n1` (centres undefined) has an INHIBITION of 50.74%. `COCCN(CCOC)c1ncccc1I` showed an INHIBITION of 38.1%. `Cc1ccccc1OCC(O)CN1CCC(Cn2cccn2)CC1` (centres undefined) showed an INHIBITION of 33.22%. `Cn1ccc(NC(=O)CN2C[C@@H]3CC[C@H]2CN(S(C)(=O)=O)C3)n1` showed an INHIBITION of 48.21%. `CN(C)C(=O)c1ccn(-c2ccc3ccccn23)n1` showed an INHIBITION of 6.35%. Work on `Cc1ncc2c(n1)CN(CC(=O)Nc1ccncc1)CC2` yielded an INHIBITION of -63.75%. In the case of `CC(=O)N1CCN(C(=O)c2cnn(-c3ccccc3Cl)c2)CC1`, the INHIBITION is reported as -90.79%. Work on `COc1ccccc1C(NCc1ccc(SC)cc1)c1nccn1C` (centres undefined) yielded an INHIBITION of 16.26%. `Nc1no[n+]([O-])c1C(=O)NCc1ccccn1` was tested, and the INHIBITION was -18.45%. For `COc1cc(C(=O)NC2COc3ccccc3C2)ccc1OCC(N)=O` (centres undefined), the INHIBITION was -3.62%. With `CCN(CC)c1ncnc2c(C)nn(CC)c12` the INHIBITION was -25.59%. `CC(=O)NS(=O)(=O)c1ccc(F)c(C(F)(F)F)c1` gave an INHIBITION of -38.34%. `Cc1ccc(C(=O)N2CCC3(CCN(c4ccsc4)C3=O)C2)cn1` (centres undefined) gave an INHIBITION of 52.66%. With `CSc1ccccc1NC(=O)C1CSc2ncc(C)c(=O)n2C1` (centres undefined) the INHIBITION was -35.92%. Work on `CC(=O)N1CCC(C(=O)N2CCOC(CC3CCCCC3)C2)CC1` (centres undefined) yielded an INHIBITION of 38.49%. For `Cc1nc(N2C[C@@H](CN3CCCCC3)[C@@H](CO)C2)c2sccc2n1`, the INHIBITION was -38.35%. For `Cc1nc(N2CCN(C(=O)C3CCCC3)CC2)c2c(n1)c(C)nn2C`, the INHIBITION was -36.89%. With `O=C(Cc1ccc2c(c1)OCCO2)NC1CC1` the INHIBITION was 23.31%. `O=C(CCNS(=O)(=O)c1ccc(Cl)cc1)NCc1ccoc1` showed an INHIBITION of -29.08%. Work on `CS(=O)(=O)c1cn[nH]c1C1CCCCN1C(=O)c1cnccn1` (centres undefined) yielded an INHIBITION of 17.39%. For `O=C(CC1CCCCC1)N1CCOCC1CO` (centres undefined), the INHIBITION was 18.81%. For `CCn1ncc(NC(=O)c2cc(C3CC3)nc3c2c(C)nn3C)c1C`, the INHIBITION was 52.52%. For `CC(=O)N1CCC(N2CCN3C(=O)N(Cc4ccccn4)C[C@H]3C2)CC1`, the INHIBITION was 37.54%. Work on `O=C(Nc1ccc(Cl)cn1)c1nn(C2CCS(=O)(=O)C2)c2c1CCCC2` (centres undefined) yielded an INHIBITION of 66.3%. Compound `CC(C)N(C)S(=O)(=O)c1ccc2c(c1)CCN(C(=O)c1cscn1)C2` has an INHIBITION of -68.29%. `Cc1nn(C)c(Cl)c1C1CCCN1C(=O)c1csnn1` (centres undefined) showed an INHIBITION of 75.98%. `Cc1[nH]n(C)c2nc(=O)cc(C(F)(F)C(F)(F)F)c1-2` showed an INHIBITION of -69.92%. Compound `COCCC1(CNC(=O)NCC2CCCN(C)C2)CCCC1` (centres undefined) has an INHIBITION of -24.61%.
